# In PubChem BioAssay (NCATS):
# Inconclusive results are not listed. Where a call stands in place of a potency, no number is given. Values without a mark were called inactive. Active and inactive are the calls of the source. Calls come from the whole dose curve; tested in HEK293 reporter line.
# Assay: qHTS for Inhibitors of the Functional Ribonucleoprotein Complex (vRNP) of Lassa (LASV) Arenavirus: Viability assay - alamar blue signal for LASV Primary Screen (AID 1347083)
# Details: cell viability, alamar blue fluorescence (LASV minigenome counter-screen); series mostly up to 57.5 µM
# Note: nearly all actives have a fitted effect of over 80% in size.
SMILES,Potency,"activity change, negative = reduced viability"
O=c1[nH]cnc2[nH]ncc12,inactive,
CO[C@@]1(NC(=O)C(C(=O)O)c2ccc(O)cc2)C(=O)N2C(C(=O)O)=C(CSc3nnnn3C)CO[C@@H]21 (stereo not given in full),inactive,
CCCCCCCCCCCCCCCC(=O)OC(C)C,inactive,
CCCCCCCCCCCCCCCCCCN(C)C,inactive,
Nc1ccc(/C=C/c2ccc(N)cc2S(=O)(=O)O)c(S(=O)(=O)O)c1,,3.69% [at 0.757 µM]
COC(=O)[C@@H]1[C@H]2C[C@H]3c4[nH]c5ccccc5c4CCN3C[C@@H]2CC[C@@H]1O,inactive,
CCCCCCCCCCCCCCCCOP(=O)([O-])OCC[N+](C)(C)C,inactive,
CCCCCCCCCCCCOCCO,inactive,
Cc1cccc(C)c1NC(=O)CN(CC(=O)O)CC(=O)O,inactive,
CCC(Cc1c(I)cc(I)c(N)c1I)C(=O)O (stereo not given),inactive,
Cc1cn([C@@H]2O[C@H](CO)[C@@H](O)[C@H]2F)c(=O)[nH]c1=O,inactive,
CC(=O)N[C@@H](CC(C)C)C(=O)O,inactive,
COc1cc(/C=C/C(N)=O)cc(OC)c1OC,inactive,
O=C(C1CCCCC1)N1CC(=O)N2CCCc3ccccc3C2C1 (stereo not given),inactive,
O=C(O)Cc1cccc2ccccc12,inactive,
CNC(=O)c1c(I)c(NC(C)=O)c(I)c(C(=O)O)c1I,inactive,
NC(=O)CC[C@@H]1NC(=O)[C@H](Cc2ccccc2)NC(=O)[C@H](Cc2ccc(O)cc2)NC(=O)CCSSC[C@@H](C(=O)N2CCC[C@H]2C(=O)N[C@@H](CCCN=C(N)N)C(=O)NCC(N)=O)NC(=O)[C@H](CC(N)=O)NC1=O,inactive,
CCn1cc(C(=O)O)c(=O)c2cnc(N3CCNCC3)nc21,inactive,
Oc1cccc(O)c1,inactive,
COc1ccc2[nH]cc(CCNC(C)=O)c2c1,inactive,

SMILES,Potency,"activity change, negative = reduced viability"
COc1ccc2cccc(CCNC(C)=O)c2c1,inactive,
CSCC[C@H](NC(=O)[C@H](Cc1c[nH]c2ccccc12)NC(=O)CCNC(=O)OC(C)(C)C)C(=O)N[C@@H](CC(=O)O)C(=O)N[C@@H](Cc1ccccc1)C(N)=O,inactive,
NS(=O)(=O)c1cc(-c2nn[nH]n2)c(NCc2cccs2)cc1Cl,inactive,
C[C@@H](O)[C@H]1C(=O)N2C(C(=O)O)=C(SCCN=CN)C[C@H]12,inactive,
CC(C)(Sc1cc(C(C)(C)C)c(O)c(C(C)(C)C)c1)Sc1cc(C(C)(C)C)c(O)c(C(C)(C)C)c1,inactive,
CO[C@@]1(NC(=O)Cc2cccs2)C(=O)N2C(C(=O)O)=C(COC(N)=O)CS[C@@H]21,inactive,
NC1CCN(c2cccc(Cl)n2)CC1,inactive,
Cc1cc(C)nc(NS(=O)(=O)c2ccc(N)cc2)n1,inactive,
CCCCNC(=O)NS(=O)(=O)c1ccc(N)cc1,inactive,
O=C(COCCOCCOCC(=O)Nc1c(I)cc(I)c(C(=O)O)c1I)Nc1c(I)cc(I)c(C(=O)O)c1I,inactive,
O=C(O)CCCCC(=O)O,inactive,
CCCCC(CC)CN1CN(CC(CC)CCCC)CC(C)(N)C1 (stereo not given),inactive,
CN=C(NC#N)NCCSCc1nc[nH]c1C,inactive,
COc1ccc(NS(=O)(=O)c2ccc(N)cc2)nn1,inactive,
CC1c2ccccc2CN1NC(=O)c1ccc(Cl)c(S(N)(=O)=O)c1 (stereo not given),inactive,
FC(F)(F)c1ccccc1-n1ccnc1,inactive,
Cc1cccc(C(=O)O)c1O,inactive,
NCc1ccc(S(N)(=O)=O)cc1,inactive,
Cc1ccc2ccc(Cl)cc2n1,inactive,
Cc1nc2c([nH]1)c(=O)n(C)c(=O)n2Cc1ccco1,inactive,

# Assay: qHTS for Inhibitors of the Functional Ribonucleoprotein Complex (vRNP) of Lymphocytic Choriomeningitis Arenaviruses (LCMV): Viability assay - alamar blue signal for LCMV Primary Screen (AID 1347085)
# Details: alamar blue viability counter-screen, LCMV vRNP screen cells; series mostly up to 57.5 µM
SMILES,Potency,"activity change, negative = lower viability"
O=c1[nH]cnc2[nH]ncc12,inactive,
CO[C@@]1(NC(=O)C(C(=O)O)c2ccc(O)cc2)C(=O)N2C(C(=O)O)=C(CSc3nnnn3C)CO[C@@H]21 (stereo not given in full),inactive,
CCCCCCCCCCCCCCCC(=O)OC(C)C,inactive,
CCCCCCCCCCCCCCCCCCN(C)C,inactive,
Nc1ccc(/C=C/c2ccc(N)cc2S(=O)(=O)O)c(S(=O)(=O)O)c1,,0.0811% [at 0.757 µM]
COC(=O)[C@@H]1[C@H]2C[C@H]3c4[nH]c5ccccc5c4CCN3C[C@@H]2CC[C@@H]1O,inactive,
CCCCCCCCCCCCCCCCOP(=O)([O-])OCC[N+](C)(C)C,inactive,
CCCCCCCCCCCCOCCO,inactive,
Cc1cccc(C)c1NC(=O)CN(CC(=O)O)CC(=O)O,inactive,
CCC(Cc1c(I)cc(I)c(N)c1I)C(=O)O (stereo not given),inactive,
Cc1cn([C@@H]2O[C@H](CO)[C@@H](O)[C@H]2F)c(=O)[nH]c1=O,inactive,
CC(=O)N[C@@H](CC(C)C)C(=O)O,inactive,
COc1cc(/C=C/C(N)=O)cc(OC)c1OC,inactive,
O=C(C1CCCCC1)N1CC(=O)N2CCCc3ccccc3C2C1 (stereo not given),inactive,
O=C(O)Cc1cccc2ccccc12,inactive,
CNC(=O)c1c(I)c(NC(C)=O)c(I)c(C(=O)O)c1I,inactive,
NC(=O)CC[C@@H]1NC(=O)[C@H](Cc2ccccc2)NC(=O)[C@H](Cc2ccc(O)cc2)NC(=O)CCSSC[C@@H](C(=O)N2CCC[C@H]2C(=O)N[C@@H](CCCN=C(N)N)C(=O)NCC(N)=O)NC(=O)[C@H](CC(N)=O)NC1=O,inactive,
CCn1cc(C(=O)O)c(=O)c2cnc(N3CCNCC3)nc21,inactive,
Oc1cccc(O)c1,inactive,
COc1ccc2[nH]cc(CCNC(C)=O)c2c1,inactive,

SMILES,Potency,"activity change, negative = lower viability"
COc1ccc2cccc(CCNC(C)=O)c2c1,inactive,
CSCC[C@H](NC(=O)[C@H](Cc1c[nH]c2ccccc12)NC(=O)CCNC(=O)OC(C)(C)C)C(=O)N[C@@H](CC(=O)O)C(=O)N[C@@H](Cc1ccccc1)C(N)=O,inactive,
NS(=O)(=O)c1cc(-c2nn[nH]n2)c(NCc2cccs2)cc1Cl,inactive,
C[C@@H](O)[C@H]1C(=O)N2C(C(=O)O)=C(SCCN=CN)C[C@H]12,inactive,
CC(C)(Sc1cc(C(C)(C)C)c(O)c(C(C)(C)C)c1)Sc1cc(C(C)(C)C)c(O)c(C(C)(C)C)c1,inactive,
CO[C@@]1(NC(=O)Cc2cccs2)C(=O)N2C(C(=O)O)=C(COC(N)=O)CS[C@@H]21,inactive,
NC1CCN(c2cccc(Cl)n2)CC1,inactive,
Cc1cc(C)nc(NS(=O)(=O)c2ccc(N)cc2)n1,inactive,
CCCCNC(=O)NS(=O)(=O)c1ccc(N)cc1,inactive,
O=C(COCCOCCOCC(=O)Nc1c(I)cc(I)c(C(=O)O)c1I)Nc1c(I)cc(I)c(C(=O)O)c1I,inactive,
O=C(O)CCCCC(=O)O,inactive,
CCCCC(CC)CN1CN(CC(CC)CCCC)CC(C)(N)C1 (stereo not given),inactive,
CN=C(NC#N)NCCSCc1nc[nH]c1C,inactive,
COc1ccc(NS(=O)(=O)c2ccc(N)cc2)nn1,inactive,
CC1c2ccccc2CN1NC(=O)c1ccc(Cl)c(S(N)(=O)=O)c1 (stereo not given),inactive,
FC(F)(F)c1ccccc1-n1ccnc1,inactive,
Cc1cccc(C(=O)O)c1O,inactive,
NCc1ccc(S(N)(=O)=O)cc1,inactive,
Cc1ccc2ccc(Cl)cc2n1,inactive,
Cc1nc2c([nH]1)c(=O)n(C)c(=O)n2Cc1ccco1,inactive,
